Luciferase inh – qHTS Assay for Inhibitors of Firefly Luciferase | 2.2% of 72,000 active | Potency, µM (top dose mostly 57.1 µM), usual class: inhibitors | purified firefly luciferase, luminescence, 8 min | Luciferin 4-monooxygenase (Photinus pyralis), P08659; further: nearly all actives have a fitted effect of over 40% in size
Target sequence (P08659 whole entry, looked up): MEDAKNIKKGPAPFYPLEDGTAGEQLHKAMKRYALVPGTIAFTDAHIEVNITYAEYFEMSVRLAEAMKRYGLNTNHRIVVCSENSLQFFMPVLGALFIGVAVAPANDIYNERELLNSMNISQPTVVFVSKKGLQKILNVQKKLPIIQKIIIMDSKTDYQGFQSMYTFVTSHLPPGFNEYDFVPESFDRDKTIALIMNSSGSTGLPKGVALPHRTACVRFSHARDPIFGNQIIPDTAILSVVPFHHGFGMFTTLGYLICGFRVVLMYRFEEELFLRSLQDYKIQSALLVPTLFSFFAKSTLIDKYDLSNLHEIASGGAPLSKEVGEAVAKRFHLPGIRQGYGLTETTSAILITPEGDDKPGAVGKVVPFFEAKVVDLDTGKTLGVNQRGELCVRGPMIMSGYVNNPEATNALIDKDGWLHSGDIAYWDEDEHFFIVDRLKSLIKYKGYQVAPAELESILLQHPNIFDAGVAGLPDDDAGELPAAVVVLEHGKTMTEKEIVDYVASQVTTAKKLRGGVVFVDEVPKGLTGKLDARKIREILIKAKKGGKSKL
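Compounds were tested as concentration series (qHTS) against purified P. pyralis luciferase with luciferin and 10 uM ATP in 50 mM imidazole pH 7.2, 50 mM KCl, 7 mM MgCl2, 0.01% Tween 20, 0.05% BSA. Luminescence was read after 8 min at ambient temperature.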
p53ts 39C kill – qHTS Screen for Compounds that Selectively Target Cancer Cells with p53 Mutations: Cytotoxicity of p53ts Cells at the Nonpermissive Temperature; Potency, µM (highest dose often 46.1 µM), most hits filed as cytotoxic; H1299-p53A138V viability at 39C, ATP luminescence, 24 h; 1.5% of 130,000 active; AID 902, 2007; further: nearly all actives have a fitted effect of over 55% in size
p53ts 32C tox – qHTS Screen for Compounds that Selectively Target Cancer Cells with p53 Mutations: Cytotoxicity of p53ts Cells at the Permissive Temperature; H1299-p53A138V at 32C, ATP luminescence viability, 24 h; Potency, µM (top dose mostly 46.1 µM), usual class: cytotoxic; 0.93% of 130,000 active; AID 924, 2007; further: nearly all actives have a fitted effect of over 55% in size
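ATP-content luminescence (ATPlite) read-out after 24 h compound exposure at 32C in H1299-p53A138V cells (600/well). Tested up to 46 uM. Normalized to DMSO (0%) and 100 uM tamoxifen (100% killing); Hill-fit AC50.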
Each line names hits and unclear results; the compound was inactive in the other large screens. Hits are enriched below; roughly 2.5% of the tested compounds scored in any of these assays. The call rests on the fitted dose curve; in most records, active means well fitted curve in the direction sought with a large enough effect; inconclusive means small, poorly fitted or top-dose-only effect, or another doubt; inactive means no such curve, though single readings can be large; an effect the other way counts as inactive or inconclusive.

Cc1nn(CC(=O)NC2CCC(C)CC2)c(=O)c2c1sc1ccccc12 (stereo not drawn)	p53ts 39C kill inconclusive (no result: Luciferase inh)
CC(=O)N1CCC2(CC1)CCN(c1ccc(-c3ccccc3)cc1)CC2	none
O=C1CCCC=C1[C@@H](O)C1CCCCC1	none
Cc1ccc2[nH]c3nc(CCCn4ccnc4-c4ccccc4)nnc3c2c1	none
CCc1ccc(Nc2nc3c(S(=O)(=O)c4cccc(Cl)c4)nnn3c3ccsc23)cc1	none (no result: Luciferase inh)
Cc1ccc2sc(-c3ccc(NC(=O)CCN4C(=O)c5ccccc5C4=O)cc3)nc2c1	none (no result: Luciferase inh, p53ts 32C tox)
Cc1cc(C)c(C#N)c(SCC(=O)Nc2ccccc2C#N)n1	p53ts 32C tox inconclusive (no result: Luciferase inh)
COc1ccc(CNc2ccnc(-c3ccc(N(C)C)cc3)n2)c(OC)c1	none
Fc1ccc([C@@H]2CCNC[C@H]2COc2ccc3c(c2)OCO3)cc1	p53ts 39C kill 12.6µM, p53ts 32C tox inconclusive (no result: Luciferase inh)
N#Cc1cnc(Nc2nc3ccccc3o2)nc1-c1ccccc1	none
Nc1nc(COc2ccc3ccccc3c2)cs1	Luciferase inh 25.1µM, p53ts 32C tox inconclusive
CCOc1ccc(OCC)c(NS(=O)(=O)c2ccc(-c3coc(C)n3)cc2)c1	none (no result: Luciferase inh)
COc1ccccc1NC(=O)c1cc2ccc3cccnc3c2[nH]1	p53ts 39C kill 7.9µM, p53ts 32C tox 10µM (no result: Luciferase inh)
COc1ccc(NC(=O)c2cccc(N3CCCS3(=O)=O)c2)cc1OC	p53ts 39C kill inconclusive (no result: Luciferase inh)
O=C(c1cc2ccc3cccnc3c2[nH]1)N1CCN(c2ccc(Cl)cc2)CC1	none (no result: Luciferase inh)
Cc1ccc(C)c(OCc2nc(-c3cccnc3)no2)c1	none (no result: Luciferase inh)
c1ccc(-c2c3ccccc3nc3[nH]c4ccccc4c23)cc1	none (no result: Luciferase inh)
CCCCC[C@H](CC(=O)NO)C(=O)N[C@@H](C(=O)N1CCC[C@H]1CO)C(C)C	none
COCOc1ccc(Br)cc1C(=O)[C@H]1O[C@H]1c1cccc(OC)c1	none
COc1cc(OC)c(NC(=O)CN(C)S(=O)(=O)c2ccc3c(c2)CCCC(=O)N3)cc1Cl	none (no result: Luciferase inh)
CCCOc1ccc(NC(=O)CC2C(=O)N(c3cccc(OC)c3)C(=O)N2Cc2cccs2)cc1 (stereo not drawn)	none (no result: Luciferase inh)
Cc1cnc2c(c1SCC(=O)NCc1ccc(F)cc1)c(=O)n(C)c(=O)n2C	none (no result: Luciferase inh)
COc1ccc(NC(=O)CCS(=O)(=O)c2nc(-c3ccc4c(c3)OCO4)cc(C(F)(F)F)n2)cc1	p53ts 32C tox inconclusive (no result: Luciferase inh)
Cc1ccc(/C=C/c2onc(C)c2S(=O)(=O)N2CCC(C(=O)N3CCC(N(C)C(C)C)CC3)CC2)cc1	p53ts 39C kill 20µM, p53ts 32C tox inconclusive (no result: Luciferase inh)
COc1ccc(CNC(=O)c2cc(-c3ccc(OC)c(OC)c3)nc3n[nH]c(-c4ccc(C)cc4)c23)cc1	none (no result: Luciferase inh)
CC1CCCN(C(=O)c2cc3ccc4cccnc4c3[nH]2)C1 (stereo not drawn)	p53ts 39C kill 1.6µM, p53ts 32C tox 0.79µM (no result: Luciferase inh)
COc1ccc(NC(=O)Nc2ccc(OCC(=O)N3CCOCC3)cc2)cc1OC	Luciferase inh 13µM, p53ts 39C kill inconclusive, p53ts 32C tox inconclusive
COC(=O)CCn1nnc(-c2cccs2)n1	none
O=C(O)c1ccncc1.O=C(O)c1ccncc1.[Cl][Pt]([Cl])([Cl])[Cl]	none
CN(C)c1ccc(CNC(=O)C2(C)C=CCN2C(=O)c2ccccc2)cc1 (stereo not drawn)	none (no result: Luciferase inh)
CCN(CC)CCOC(=O)c1ccc(NC(=O)c2cc3c(s2)-c2ccccc2OC3)cc1	p53ts 39C kill 16µM, p53ts 32C tox inconclusive (no result: Luciferase inh)
CC1(C)[C@@H](O)CC[C@@]2(C)[C@H]1CC[C@]1(C)[C@H]2C(=O)C=C2[C@@H]3C[C@@](C)(C(=O)O)CC[C@]3(C)CC[C@@]21C	none (no result: p53ts 39C kill, p53ts 32C tox)
C[C@@H](C(=O)O)c1ccc(N2Cc3ccccc3C2=O)cc1	Luciferase inh 5µM, p53ts 39C kill 5µM, p53ts 32C tox 10µM
CC(=O)Nc1nc(COc2ccccc2)cs1	none
Cc1ccc2nc(-c3cccnc3)oc2c1	Luciferase inh 25.1µM, p53ts 39C kill inconclusive, p53ts 32C tox inconclusive
COc1cccc(NC(=O)CSc2nc(-c3ccccc3Cl)nc3c2Cc2c(CO)cnc(C)c2O3)c1	none (no result: Luciferase inh)
Cc1ccc(C(=O)Nc2ccc3oc(-c4cccnc4)nc3c2)c(Cl)c1	none (no result: Luciferase inh)
COc1ccc(Br)cc1CNC(=O)c1ccc2c(c1)nc1n2CCC(C)C1 (stereo not drawn)	none (no result: Luciferase inh)
CCOC(=O)C1CCN(C(=O)c2cc3ccc4cccnc4c3[nH]2)CC1	none (no result: Luciferase inh)
Cc1ccc(-c2ccc(SCC(=O)Nc3nonc3C)nn2)cc1	Luciferase inh 7.9µM, p53ts 39C kill inconclusive
CCOC(=O)NC(=O)CSc1nc(C)cc(C)c1C#N	p53ts 39C kill 6.3µM, p53ts 32C tox 5µM
C=CCn1c(C)cc(C(=O)CSc2nc3ccccc3o2)c1C	Luciferase inh 16µM
O=C(Nc1cccc(Cl)c1)Nn1cnnc1	none
COc1ccc(-c2cc(C(F)(F)F)nc(S(=O)(=O)CCCC(=O)Nc3ccccc3C(F)(F)F)n2)cc1OC	p53ts 39C kill 5µM, p53ts 32C tox inconclusive (no result: Luciferase inh)
CC(=O)c1ccc(NC(=O)COC(=O)c2ccccc2N=Nc2ccc(N(C)C)cc2)cc1	p53ts 39C kill inconclusive (no result: Luciferase inh)
COc1ccc(CCNC(=O)c2ccc3c(c2)nc2n3CCCCC2)cc1OC	none (no result: Luciferase inh)
CCS(=O)(=O)c1ccccc1C(=O)Nc1ccc(-c2nc3ccccc3s2)cc1	none (no result: Luciferase inh)
O[C@@H](c1cc(C(F)(F)F)nc2c(Cl)cc(Cl)cc12)[C@@H]1CCCCN1	none
CC(=O)Nc1cc(NC(C)=O)cc(-c2nc3ccccc3[nH]2)c1	none (no result: Luciferase inh)
O=C1[C@@H]2[C@@H](C(=O)N1c1ccc(OCc3ccccc3)cc1)[C@@H]1c3ccccc3[C@@H]2[n+]2ccccc21	none
NCCSS(=O)(=O)CCN	none
CCc1ccc(CNC(=O)c2ccc3c(c2)nc2n3CCCCC2)cc1	none (no result: Luciferase inh)
COc1ccc(-c2nc3ccccc3s2)cc1NC(=O)c1ccc(F)cc1	p53ts 39C kill 13µM (no result: Luciferase inh)
COc1ccccc1-c1nc2n(n1)C(c1ccccc1Cl)C(C(=O)Nc1cccnc1)=C(C)N2 (stereo not drawn)	none (no result: Luciferase inh)
COc1ccc(-c2cc(C(F)(F)F)nc(S(=O)(=O)CCCC(=O)Nc3cccc(O)c3)n2)cc1OC	p53ts 39C kill 3.2µM, p53ts 32C tox inconclusive (no result: Luciferase inh)
Cc1[nH]n2c(=O)cc(C(C)C)nc2c1-c1ccccc1	p53ts 39C kill 12.6µM
CC(=O)Oc1cc(OC(C)=O)c2c(=O)cc(-c3ccc(OC(C)=O)c(OC(C)=O)c3)oc2c1	none
Cc1nn2c(C)c(C(=O)N3CCN(c4ccc(Cl)cc4)CC3)cnc2c1-c1ccc(F)cc1	none (no result: Luciferase inh)
N[C@@H](Cc1cc(-c2ccc(Cl)cc2Cl)cc(CP(=O)(O)O)c1O)C(=O)O	none
COc1ccccc1-c1cc(C(F)(F)F)nc(S(=O)(=O)CCCC(=O)Nc2cc(OC)c(OC)c(OC)c2)n1	p53ts 39C kill 5µM, p53ts 32C tox 6.3µM (no result: Luciferase inh)
CSc1nn(Cc2cccc(Cl)c2)c(N(C(C)=O)C(C)=O)c1S(=O)(=O)c1ccccc1	p53ts 39C kill 20µM (no result: Luciferase inh)

Screens deposited in PubChem by National Center for Advancing Translational Sciences (NCATS).
